# Measured values from PubChem BioAssay AID2205 (University of Pittsburgh Molecular Library Screening Center, 2009).
# About 1,600 (0.8%) of roughly 200,000 compounds were called active. This is one part of a sample in which actives are shown more often than they occur.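 The calls were made as follows: active = plate Z-score above 3 for both tubulin-high and condensed-nucleus cell shares, with cell loss under 80%, at 10 µM; inactive = the rest, inconclusive results apart.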
# Test: tubulin staining increase by stabilizing compounds – imaging, high-content imaging, primary screen (AID 2205);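 as to % tubulin-high responders: anti alpha tubulin signal scored within the nucleus-defined area of each cell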;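 as to toxicity: 0% = mean cell density of plate MIN control wells and 100% = no cells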
# Conditions: HeLa tubulin immunostaining HCS, 24 h, at 10 µM; % Hoechst-high responders: measured here: nuclear condensation Hoechst responders, stronger effect = higher value, share of cells brighter than vehicle mean+2SD; % tubulin-high responders: stronger effect = higher value, share of cells brighter than vehicle mean+2SD; toxicity: measured here: cytotoxicity by cell density
SMILES,% Hoechst-high responders,% tubulin-high responders,toxicity
CCOc1cccc(/C=C/c2ccc3ccccc3n2)c1OC(C)=O,3.95%,5.51% (inactive),3.2%
Cc1c(/C=N\NC(=O)c2cc3ccccc3o2)c2ccccc2n1C,21.2%,38.7% (active),75.1%
CN1CCN(c2ccc(NC(=O)c3ccc4c(c3)[nH]c(=O)n4Cc3ccc(F)cc3)cc2)CC1,2.93%,3.59% (inactive),6.48%
Cc1nn(CC2CC2)c(=O)n1N(C)c1ncc(C(F)(F)F)cc1Cl,3.3%,5.71% (inactive),3.78%
CCc1ccc2c(c1)C(c1ccc([N+](=O)[O-])cc1)=NNC(c1ccccc1)=N2,3.31%,2.17% (inactive),4.07%
CCc1ccc(NC(=O)CC2C(=O)NCCN2C(=S)Nc2ccccc2)cc1 (stereo unspecified),3%,3.9% (inactive),11.2%
Cc1cc(C)n(-c2nc(C(F)(F)F)nc3ccccc23)n1,2.48%,5.42% (inactive),5.25%
Cc1cc(CNC(=O)c2cccc([N+](=O)[O-])c2)c2ccccc2n1,2.57%,3.83% (inactive),1.18%
O=C(NN=C1CCC(=NNC(=O)c2cccnc2)CC1)c1cccnc1,2.04%,1.75% (inactive),6.55%
COc1cccc(OC)c1C(=O)Nc1ccc(N2CCCCC2)cc1,2.3%,2.03% (inactive),6.37%
COc1ccc(NC(C(=O)Nc2cccc(C(C)=O)c2)c2ccccc2)cc1 (stereo unspecified),4.94%,2.7% (inactive),7.43%
Cc1ccc(/C=N/NC(=O)c2sccc2OCc2ccc(F)cc2)cc1,18.4%,39.2% (active),68.8%
Cc1nnc(NC(=O)CSc2nccn2-c2cccc(C)c2C)s1,21%,19.7% (active),64.4%
Cc1c(CN2CCC(CO)(CCOc3ccccc3)CC2)[nH]c2ccc(Cl)cc12,7.79%,27.6% (active),29.9%
Cc1nn(C)cc1/C=N/NC(=O)c1sc2ccccc2c1Cl,0.999%,1.5% (inactive),12.2%
CCOc1cc(NS(=O)(=O)c2ccc(OC)cc2)c(OCC)cc1NC(C)=O,0.933%,2.92% (inactive),3.17%
COc1ccc(Nc2nc(-c3ccccc3)cs2)cc1,2.53%,3.24% (inactive),3.05%
CC(C)Cc1nc(Nc2ccc(S(=O)(=O)N3CCCC3)cc2)c2nnn(Cc3ccccc3)c2n1,2.68%,3.7% (inactive),11.3%
Cc1cccc(-c2ncc(CN3CCC(CO)(CCCc4ccccc4)CC3)cn2)c1,2.55%,2.1% (inactive),2.96%

SMILES,% Hoechst-high responders,% tubulin-high responders,toxicity
CC(=O)Nc1ccc(Nc2c3ccccc3nc3ccccc23)cc1,8.03%,12.5% (inactive),40.3%
COc1ccc(-n2cc(CN(C)Cc3n[nH]c(=O)[nH]3)c(-c3cccc(F)c3)n2)cc1,0.946%,1.61% (inactive),7.39%
CCc1nnc(NS(=O)(=O)c2ccc(N=Cc3c(C)[nH]n(-c4ccc(C)cc4)c3=O)cc2)s1,2.28%,1.91% (inactive),6.1%
Cc1cc(-c2csc(N)n2)c(C)n1-c1ccccc1,2.12%,6.37% (inactive),3.22%
O=C(Nc1ccn(Cc2ccccc2)n1)c1cccc(F)c1,3.02%,4.62% (inactive),3.61%
C=CCn1cc(C(=O)NCc2ccc(Cl)cc2)c(=O)c2cc(S(=O)(=O)N(CC)CC)ccc21,2.4%,2.86% (inactive),5.36%
COc1ccccc1C(=O)n1nc(-c2ccccc2)nc1N,2.45%,1.99% (inactive),31.9%
O=C(CCNS(=O)(=O)c1ccc(Br)s1)NCc1ccccc1Cl,1.95%,0.853% (inactive),9.73%
Fc1ccc2c(c1)C(c1cccnc1)=NNC(c1cccs1)=N2,34.4%,13.2% (active),33.1%
Cc1cccc(OCCCC(=O)Nc2ccc(S(=O)(=O)N3CCCC3)cc2)c1,2.42%,3.34% (inactive),1.31%
CCN1CCN(C(=O)c2ccccc2N(C)S(=O)(=O)c2ccc(C)cc2)CC1,1.51%,2.85% (inactive),4.04%
CCOC(=O)c1sc2nc(C)nc(SCC(N)=O)c2c1C,2.34%,3.35% (inactive),5.02%
Cc1ccc(-c2cc(=O)c3ccc(F)cc3[nH]2)cc1,14.3%,22.4% (active),28.4%
Cc1cc(C)cc(C(=O)NCC(=O)OCC(=O)N2CCCCC2)c1,1.86%,1.01% (inactive),6.66%
Cc1ccc(Nc2ccccc2N)cc1,19%,25.1% (active),21.1%
Cc1ccc(NC(=O)CC2S/C(=N/N=C3\CCCc4ccccc43)NC2=O)cc1 (stereo unspecified),2.08%,1.84% (inactive),8.37%
NS(=O)(=O)c1ccc(NC(=O)COC(=O)c2ccc(Cl)nc2)cc1,1.74%,3.68% (inactive),9.84%
COc1cccc(NC(=O)c2ccc(S(=O)(=O)N(C)C)cc2)c1,1.38%,3.01% (inactive),1.8%
